Results filed as inconclusive are left out. A number with no mark means an inactive call. Active and inactive are the calls of the source. The call rests on the fitted dose curve; in most records, active means well fitted curve in either direction with a large enough effect (not every such curve was filed as active); inconclusive means small, poorly fitted or top-dose-only effect, or another doubt; inactive means flat fitted curve, though single readings scatter.
On the % scale 0 is the no-effect control and ±100 the full control effect.

The assay concerns the target Mitogen-activated protein kinase 10 (Mus musculus) (UniProt Q61831). Kind of assay: JNK3 AlphaScreen Assay (AID 530).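 Further: kinase came from lysate of stimulated human HepG2 cells.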 The note with it: JNK3 lysate, c-Jun phosphorylation; series mostly up to 57.1 µM; activity change, negative = inhibition: at the top concentration. From the text:
NIH Chemical Genomics Center [NCGC]
NIH Molecular Libraries Screening Centers Network [MLSCN]
The c-jun N-terminal kinase (JNK) family are serine/threonine protein kinases that phosphorylate c-jun, a component of the transcription factor […] (AP-1). JNK kinases are members of the mitogen-activated protein kinase family including the extracellular regulated kinases and p38 kinases. Three JNK genes (JNK 1, 2, and 3) have been identified in humans so far. JNK1 and JNK2 have a broad distribution and JNK3 is primarily found in neuronal tissues and cardiac myocytes.
JNK3 has been under consideration as a target for the treatment of neurodegenerative disorders. […] JNK pathway is also involved in pathological process in a mouse model of Parkinson's disease (Xia et al., 2001).
Given these potential tissue distributions and links to neuroprotection, JNK3 inhibitors should provide useful investigational tools to study the role of this kinase in several diseases including, arthritis, stroke, myocardial infarction, ischemic injury and Parkinson's disease.
A homogeneous AlphaScreen is developed to measure the activity of JNK3. AlphaScreen is a two bead-based proximity-dependent chemical energy transfer luminescent assay platform. The phosphorylation of a biotinylated c-jun substrate by JNK3 can be detected with an antibody raised against phosphorylated c-jun. This process brings streptavidin donor beads and Protein-A acceptor beads to within a proximity range of <200 nm, and subsequently lead a chemical luminescent reaction upon exciting donor beads with 680 nm laser excitation light. Inhibition of JNK3 activity by small molecules and subsequent decrease in the antibody binding to biotinylated c-jun could attenuate or abolish this chemical luminescent reaction.
Yang DD, Kuan CY, Whitmarsh AJ, Rincon M, Zheng TS, Davis RJ, Rakic P and Flavell RA (1997) Absence of excitotoxicity-induced apoptosis in the hippocampus of mice lacking the Jnk3 gene. Nature 389:865-870. [PMID: 9349820]
Herdegen T, Claret FX, Kallunki T, Martin-Villalba A, Winter C, Hunter T, and Karin M (1998) Lasting N-terminal phosphorylation of c-Jun and activation of c-Jun N-terminal kinases after neuronal injury. J.Neurosci. 18:5124-5135. [PMID: 9651196]
Xia XG, Harding T, Weller M, Bieneman A, Uney JB and Schulz JB (2001) Gene transfer of the JNK interacting protein-1 protects dopaminergic neurons in the MPTP model of Parkinson's disease. Proc.Natl.Acad.Sci.U.S.A. 98:10433-10438.
NCGC Assay Protocol Summary:
GST-cJun (1-79) (Stratagene, La Jolla CA, #205145) was biotnylated by PerkinElmer (PerkinElmer-BioSignalInc. Montreal, Canada) and was detectable by the streptavidin Donor beads. Anti-(phospho)cJun (Ser73) antibody was from UpState (Charlottesvilles, VA, #06-659). JNK3-containing lysates were generated from HepG2 cells and pre-activated by interleukin1-beta and tumor necrosis factor alpha. All reagents were stored at -20 C before using. Phosphorylated biotinylated-GST-cJun was recognized by Anti-(phospho)cJun (Ser73) antibody and this process brings acceptor and donor beads together. Therefore JNK3 phosphorylation of cJun can be measured by Alpha reading by EnVision (PerkinElmer, Boston, MA).
The composition of kinase buffer was (in mM) 20 tris- HCl (pH 7.6) 10 MgCl2, 1 DTT, and 0.1 Na3VO4 and 0.01% Tween-20. Beads were diluted in detection buffer containing (in mM) 20 tris-HCl (pH 7.7), 20 NaCl and 80 EDTA and 0.3% BSA. The assay was performed at room temperature. All compounds were screened as titrations from 0.6 nM to 46 uM final concentration. The assay was performed in 1536-well format (white solid bottom and untreated) as follows:
Sequence,Parameter,Value,Description
1,Reagent,3 uL,Biotin-GST-cJun, Anti-(phospho)cJun and pre-activated JNK3-containing lysates
2,Compound,23 nL,Final concentration was 0.6nM to 46uM
3,Time,15 minutes,Room Temperature
4,Reagent,1 uL,ATP final concentration 10uM
6,Reagent,0.5 uL,2ng/well bead mixture
[…]
Consider `C=CCN1CC[C@@]23CCCC[C@@H]2[C@@H]1Cc1ccc(O)cc13`, for which the “activity change, negative = inhibition” value was -21.8%.

With `CNc1ccc2oc(C[C@@H]3O[C@@]4(CC[C@H]3C)O[C@@H]([C@@H](C)C(=O)c3ccc[nH]3)[C@@H](C)C[C@H]4C)nc2c1C(=O)O`, the “activity change, negative = inhibition” value was -19.1%.

Consider `O=[N+]([O-])c1cc(C(F)(F)F)cc([N+](=O)[O-])c1Cl`, for which the “activity change, negative = inhibition” value is -12.7%.

As to `O=C(CCCN1CCC2(CC1)C(=O)N(CCc1ccc(N=C=S)cc1)CN2c1ccccc1)c1ccc(F)cc1`, the “activity change, negative = inhibition” value is 5.66%.

As to `CN(CCc1ccc(Cl)c(Cl)c1)[C@H]1CCCC[C@H]1N1CCCC1`, the “activity change, negative = inhibition” value is 15.5%.

For `O=P(N[C@@H](c1ccccc1)[C@@H]1C[C@H]1CO)(c1ccccc1)c1ccccc1`, the “activity change, negative = inhibition” value is 3.85%.

In the case of `CCCC[C@@H]1C[C@H]1C(NP(=O)(c1ccccc1)c1ccccc1)c1ccc(Cl)cc1` (stereo not given in full), the “activity change, negative = inhibition” value is -2.92%.

On to `CC[C@]1(O)C(=O)OCc2c1cc1n(c2=O)Cc2cc3ccccc3nc2-1`, for which the “activity change, negative = inhibition” value is 3.72%.

For the molecule `C[C@@H]1O[C@@H](O[C@H]2C[C@@H](O)[C@]3(CO)[C@@H]4[C@@H](O)C[C@]5(C)[C@H](C6=CC(=O)OC6)CC[C@@]5(O)[C@H]4CC[C@@]3(O)C2)[C@H](O)[C@H](O)[C@@H]1O`, the “activity change, negative = inhibition” value was 6.11%.

In the case of `O=C1C[C@@H]2OCC=C3CN4CC[C@]56c7ccccc7N1[C@H]5[C@@H]2[C@H]3C[C@@H]46`, the “activity change, negative = inhibition” value is 1.8%.

For `CCCc1cc2c(n1Cc1ccco1)C(C)C1CN(C(=O)c3ccccc3)C(C)(C(=O)OC)C21` (stereo not given), the “activity change, negative = inhibition” value was -8.15%.

As to `O=C1C2(Cl)C3(Cl)C4(Cl)C(Cl)(Cl)C5(Cl)C3(Cl)C1(Cl)C5(Cl)C24Cl` (stereo not given), the molecule was called inactive.

With `C[C@H]1CC[C@@H]2[C@@H](C)C(=O)O[C@H]3O[C@@]4(C)CC[C@@H]1[C@]32OO4`, the “activity change, negative = inhibition” value is 9.11%.

On to `C[C@H](N[C@@H](C)CCc1ccccc1)[C@H](O)c1ccc(O)cc1`, for which the “activity change, negative = inhibition” value was 14.8%.

`CC(C)(O)[C@H]1[C@H]2OC(=O)[C@@H]1[C@]1(O)C[C@H]3O[C@]34C(=O)O[C@H]2[C@]14C`: the “activity change, negative = inhibition” value is -11%.

Consider `C[C@]12Cc3cn4c(nc3C=C1CC[C@H]1[C@@H]2CC[C@@]2(C)[C@H]1CC[C@@]2(O)C#N)nc1ccccc14`, for which the “activity change, negative = inhibition” value was 24.8%.

As for `CC1=C2[C@@H]3OC(=O)[C@H](C)[C@H]3CC[C@@]2(C)C=CC1=O`, the “activity change, negative = inhibition” value is 12.7%.

`C[C@H](N)c1cccc(Cl)c1Cl`: the “activity change, negative = inhibition” value was -5.1%.

For the molecule `COC(=O)[C@@]1(Cc2ccccc2)[C@H]2c3cc(C(=O)N(C)C)[nH]c3C[C@H]2CN1C(=O)c1ccccc1`, the “activity change, negative = inhibition” value was -14%.

For the molecule `C[C@@H]1CC[C@@]2(OC1)O[C@H]1[C@@H](O)[C@H]3[C@@H]4CC[C@H]5C[C@@H](O[C@@H]6O[C@H](CO)[C@H](O[C@@H]7O[C@H](CO)[C@@H](O)[C@H](O[C@@H]8OC[C@@H](O)[C@H](O)[C@H]8O)[C@H]7O[C@@H]7O[C@H](CO)[C@@H](O)[C@H](O[C@@H]8O[C@H](CO)[C@@H](O)[C@H](O)[C@H]8O)[C@H]7O)[C@H](O)[C@H]6O)[C@H](O)C[C@]5(C)[C@H]4CC[C@]3(C)[C@H]1[C@@H]2C`, the “activity change, negative = inhibition” value is 2.23%.

For the molecule `CC(C)(O)[C@H]1[C@H]2OC(=O)[C@@H]1[C@]1(O)C[C@H]3O[C@]34C(=O)O[C@H]2[C@]14C` (tested in a mixture with another compound), the “activity change, negative = inhibition” value is -16.8%.

As for `Oc1ccc2c3c1O[C@@H]1[C@@H](O)CC[C@]4(O)[C@H](C2)N(CC2CCC2)CC[C@@]314`, the “activity change, negative = inhibition” value is -16.8%.

Regarding `COC(=O)[C@@]1(Cc2ccc(F)cc2)[C@H]2c3cc(C(=O)N(C)C)[nH]c3C[C@H]2CN1C(=O)c1ccccc1`, the “activity change, negative = inhibition” value was -13.3%.

`C[N+]1(C)[C@@H]2CC(OC(=O)[C@@H](CO)c3ccccc3)C[C@@H]1[C@H]1O[C@H]12` (stereo not given in full): the activity change, negative = inhibition was 0.144% [at 11.4 µM].

With `CC[C@@H]1CN2CC[C@@H]1C[C@H]2[C@@H](O)c1ccnc2ccc(OC)cc12`, the “activity change, negative = inhibition” value was 7.55%.

On to `COc1cc2c(cc1O)CCN[C@H]2C`, for which the “activity change, negative = inhibition” value is 9.5%.

Take `O=C(O)[C@H]1C[C@@H]1[C@H](NP(=O)(c1ccccc1)c1ccccc1)c1ccccc1`: the “activity change, negative = inhibition” value is 5.18%.

Regarding `CCCC[N+]1(C)[C@@H]2CC(OC(=O)[C@@H](CO)c3ccccc3)C[C@H]1[C@H]1O[C@H]12` (stereo not given in full), the “activity change, negative = inhibition” value is 22.8%.

Take `OC[C@H]1CCCN2CCCC[C@@H]12`: the “activity change, negative = inhibition” value is 15%.

On to `[Cd+2].[Cl-].[Cl-]`, for which the “activity change, negative = inhibition” value is -12.4%.

Consider `CNC(=O)[C@@H]1C[C@H]1[C@@H](NP(=O)(c1ccccc1)c1ccccc1)c1ccccc1`, for which the “activity change, negative = inhibition” value is -4.68%.

Turning to `CCCc1cc2c(n1Cc1cccc(Cl)c1)C(C)C1CN(C(=O)c3ccccc3)C(C)(C(=O)OC)C21` (stereo not given), the “activity change, negative = inhibition” value was -4.06%.

Turning to `C(=NC1CCCCC1)=NC1CCCCC1`, the “activity change, negative = inhibition” value was 13.1%.

Turning to `C[C@@H](Cc1ccc2c(c1)OC(C(=O)O)(C(=O)O)O2)NC[C@H](O)c1cccc(Cl)c1`, the “activity change, negative = inhibition” value is 12.1%.

For the molecule `C[C@]1(C(=O)O)[C@@H]2CC[C@@H](O2)[C@@]1(C)C(=O)O`, the “activity change, negative = inhibition” value was -1.91%.

`[CH3][Hg][Cl]`: the “activity change, negative = inhibition” value was 16.9%.

Consider `NC(N)=Nc1ccc2[nH]c3c(c2c1)C[C@]1(O)[C@@H]2Cc4ccc(O)c5c4[C@]1(CCN2CC1CC1)[C@H]3O5`, for which the “activity change, negative = inhibition” value is -6.67%.

Turning to `COC[C@H]1OC(=O)c2coc3c2[C@@]1(C)C1=C(C3=O)[C@H]2CCC(=O)[C@@]2(C)C[C@H]1OC(C)=O`, the “activity change, negative = inhibition” value is -26.8%.

For `O=c1ccc2cc(O[C@@H]3O[C@@H](CO)[C@@H](O)[C@@H](O)[C@H]3O)c(O)cc2o1`, the “activity change, negative = inhibition” value was -3.7%.

`COC(=O)[C@@H]1C[C@@H]1[C@@H](NP(=O)(c1ccccc1)c1ccccc1)c1ccccc1`: the “activity change, negative = inhibition” value was -1.16%.

(Values after PubChem BioAssay (NCATS).)
